Measurements as given in PubChem BioAssay (NCI).
About 83,000 compounds went through this panel and 20% of them were active in at least one assay; those are over-represented in the sample as a whole.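 Plates (96-well) were seeded with cells, treated with compound at one concentration, and incubated for 48 hours before percent growth was determined.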 A number with no mark means an inactive call. Activity calls are given as the source filed them. Rule for the calls: active = growth percent below 10; inactive = the rest.

Experiments:
Experiment in all cases: NCI-60 one-dose screen, 48 h (100 = growth as untreated, 0 = no growth, -100 = all killed)
Conditions in all cases: 10 µM unless noted
NCI-H23 lung = tested on: NCI-H23 lung
NCI-H226 lung = tested on: NCI-H226 lung
NCI-H322M lung = tested on: NCI-H322M lung
NCI-H460 lung = tested on: NCI-H460 lung
HOP-92 NSCLC = tested on: HOP-92 NSCLC
NCI-H522 lung = tested on: NCI-H522 lung
A549/ATCC NSCLC = tested on: A549/ATCC NSCLC
786-0 renal = tested on: 786-0 renal
COLO 205 colon = tested on: COLO 205 colon
HOP-62 NSCLC = tested on: HOP-62 NSCLC

SMILES | growth (NCI-H23 lung) | growth (NCI-H226 lung) | growth (NCI-H322M lung) | growth (NCI-H460 lung) | growth (HOP-92 NSCLC) | growth (NCI-H522 lung) | growth (A549/ATCC NSCLC) | growth (786-0 renal) | growth (COLO 205 colon) | growth (HOP-62 NSCLC) [%]
CC1=CCC(OC(=O)C(C)(C)CC(O)(C(C)O)C(O)C2(C)C=CC(Cc3ccc(C(C)C)cc3)(C(C)C)CC2)(C(C)C)CC1 (stereo unspecified) | 95.6% | 92.3% | 93.7% | 103% | 84.9% | 91.2% | 98.5% | 99.9% | 103% | –
Cc1ccc2c(-c3nnc(N)s3)cc(=O)oc2c1C | 95.5% | 97.5% | 98.5% | 102% | 106% | 102% | 104% | 92.4% | 119% | –
CSC1=Nc2c(c(C)c(-c3ccccc3)n2CCCC(=O)O)C2=NC(=O)C[C@H](C)N12 | 105% | 110% | 102% | 102% | 94.3% | 93% | 101% | 102% | 119% | –
Cc1ccc(C(=O)Nc2cccc(C#Cc3cccc4[nH]nc(N)c34)c2)cc1C(F)(F)F | 51.8% | 55.8% | 79.2% | 75.6% | 63.8% | 60.2% | 67.5% | 62.6% | 40.2% | –
COc1ccc(/C=C/C(=O)c2ccc(NC(=O)CSc3nc4c([nH]3)c(=O)n(C)c(=O)n4C)cc2)cc1OC | 93% | 81.1% | 81% | 94.6% | 73.2% | 96.8% | – | 82.3% | 117% | 89.5
CC1CCN(C(=S)SCC(=O)NC(=O)c2ccccc2)CC1 | 102% | 109% | 105% | 110% | 107% | 83.3% | 105% | 103% | 104% | –
Clc1ccccc1-c1cnn2cc(-c3ccccc3)cnc12 | 90.3% | 83.2% | 87% | 75.3% | 82.9% | 77.3% | 70.5% | 76.7% | 91.8% | –
CN1C(=O)/C(=C/c2ccc(C(=O)Nc3ncc(Cc4cccc(Cl)c4)s3)cc2)SC1=S | 59.5% | 64.5% | 76.2% | 20.3% | 71.9% | 57.5% | – | 63.4% | 57.8% | 62.9
Cc1ccc(C)c(/C=C2\CN(C(=O)OC(C)(C)C)C/C(=C\c3cc(C)ccc3C)C2=O)c1 | 49.7% | 89% | 93.9% | 45.3% | 91.3% | 46.1% | – | 74.5% | 30.9% | 93.4
Cc1ccc(-c2nc(/C=C3/C(=O)Nc4ccc(F)cc43)c3ccccn23)cc1 | 77.1% | 95.2% | 91.6% | 36% | 82.2% | 62.7% | – | 112% | 81.9% | 92.8
CCN(CC)c1ccc(/C=N/NC(=O)Cc2ccc(Nc3ccnc(C(F)(F)F)c3)cc2)c(O)c1 | 19.1% | 19.4% | 25.9% | 8.96% (active) | 54.1% | 33.9% | 23.4% | 1.44% (active) | 64.9% | –
COc1ccc(Cn2cc3c(c2-c2ccccc2)CCc2cnoc2-3)cc1 | 27.2% | 43.6% | 70.2% | 2.53% (active) | 52.2% | 12.1% | 20.5% | 19.4% | -30.1% (active) | –
NC(=O)c1cccc([C@@H]2O[C@H](CO)[C@@H](O)[C@H]2O)c1 | 63.7% | 73.1% | 87% | 103% | 52.4% | 42.2% | 71.6% | 12.9% | 40.5% | –
CCOc1c(OC)cc2c(c1O)C(=O)N[C@@H]1[C@@H](O)[C@@H](O)[C@H](O)C[C@@H]21 | 107% | 99.8% | 103% | 112% | 85.2% | 92.3% | 94.7% | 102% | 115% | –
COc1ccc(C(=O)/C=C/c2ccc(Cl)cc2)cc1S(=O)(=O)Nc1c(N)nc(SC)[nH]c1=O | 84.1% | 83.2% | 27.7% | 84% | 73.7% | 59.7% | 31.4% | 31% | 49.8% | –
CC1=C(C(=O)Nc2ccccc2)C(c2ccc3c(c2)OCO3)NC(=S)N1 (stereo unspecified) | 97.9% | 96.7% | 107% | 113% | 112% | 87.9% | 108% | 101% | – | –
O=C1/C(=C\c2ccccn2)c2ccccc2N1c1c(Cl)cccc1Cl | 13% | 25.2% | 61.4% | -29.3% (active) | -7.93% (active) | 36.8% | 50.3% | -81.4% (active) | -16.1% (active) | –
Cc1cc(Nc2ccc(C(=O)N3CCCC3)cc2)nc(NCCCNc2ccnc3cc(Cl)ccc23)n1 | 87.8% | 105% | 85.8% | 59.4% | 90.5% | 65.6% | 104% | 87.9% | 76.5% | –
CCN(CC)CCCOc1ccc2ncnc(Nc3ccc(Oc4cccc(C(F)(F)F)c4)c(Cl)c3)c2c1 | 15.4% | 73.1% | 16% | -87.7% (active) | 27.3% | -2.46% (active) | 5.61% (active) | -83.9% (active) | -36.7% (active) | –
COc1ccc(/C=C/C(=O)c2cc3c(N)c(C(=O)Nc4cccc(Cl)c4C)sc3nc2C)cc1 | 19.8% | 34.8% | 33.1% | 0.238% (active) | 39.2% | -8.5% (active) | 17.6% | 4.44% (active) | -28.9% (active) | –
CC(=O)c1ccc(Nc2nccc(-c3ccc4ccccc4c3)n2)cc1 | 94.4% | 57.1% | 97.8% | 98.4% | 97.5% | 45.6% | 89.1% | 96.9% | 105% | –

SMILES | growth (NCI-H23 lung) | growth (NCI-H226 lung) | growth (NCI-H322M lung) | growth (NCI-H460 lung) | growth (HOP-92 NSCLC) | growth (NCI-H522 lung) | growth (A549/ATCC NSCLC) | growth (786-0 renal) | growth (COLO 205 colon) | growth (HOP-62 NSCLC) [%]
C/C=C(\C)C(=O)N[C@H]1C(O)C[C@]2(C)C3CC[C@@]4(C)C(CC[C@@H]4C(C)N(C)C)C3CCC2C1O (stereo partly specified) | 68.7% | 115% | 65.2% | 30.7% | 46.6% | 90.6% | 81.6% | 68.4% | – | –
COc1cc(/C=N/Nc2ccc(Br)cc2)cc(OC)c1OC | 75.8% | 80.1% | 66.3% | 31.1% | 98.2% | 39.8% | 54.9% | 77.8% | 86.9% | –
Cc1[nH]c(C2CC(c3ccc(C(F)(F)F)c(F)c3)=NN2c2ccccc2)c(C)c1C(=O)NCC(F)(F)F (stereo unspecified) | 89% | 77.2% | 88% | 94.2% | 113% | 89.5% | 84.8% | 90.7% | 93.7% | –
COc1ccc(-c2nn(-c3ccccc3)cc2/C=C/C(=O)NNC(=O)Nc2ccc(C)cc2)cc1 | 102% | 97.2% | 99.6% | 102% | 102% | 89.4% | 94.8% | 101% | 103% | –
CNC(=O)c1cc(Oc2cccc3nc(NC(=O)Nc4cc(C(F)(F)F)ccc4Cl)ccc23)ccn1 | 80% | 99.1% | 101% | 101% | 115% | 94% | 90% | 68.8% | 67.5% | –
Cc1nn(-c2cc(NC3CCC(O)CC3)c3c(=O)[nH]c(CCC(F)(F)F)cc3c2)c2c1C(=O)CC(C)(C)C2 (stereo unspecified) | 20.3% | 67.8% | 56.5% | 21% | 54.5% | 49.5% | 38.8% | 43.9% | 36.9% | –
O=C(Nc1ccccc1O)c1ccc(CNC(=O)c2ccsc2Nc2ccnc(C(F)(F)F)c2)cc1 | 13.5% | 38.3% | 46.1% | 26% | -2.27% (active) | -24% (active) | 27.6% | 42.8% | 47.3% | –
CC(C)(C)n1cc(-c2ccnc(NCCNS(=O)(=O)c3ccc(O)cc3)c2)c(-c2cccc(O)c2)n1 | 98.6% | 102% | 105% | 104% | 102% | 94.8% | 97.3% | 103% | 91.9% | –
NNCCc1ccc(NC(=O)CCCc2ccc(C(=O)Nc3ccccc3N)cc2)cc1 | 76.5% | 74.3% | 87% | 66.3% | 31.2% | 13.1% | 85.4% | 81.6% | 75.6% | –
COc1cc(OC)c(C(=O)C(CN(C)C)CN(C)C)cc1OC | 96.5% | 108% | 108% | 109% | 40% | -73.7% (active) | 109% | 7.98% (active) | -85.4% (active) | –
COC(=O)c1c2c(n3ccccc13)C(=O)c1ccccc1C2=O | 44.9% | 73.8% | 23.5% | 1.15% (active) | 77.8% | 54.4% | – | 71.5% | – | –
COC(=O)c1nc(-c2ccccc2)oc1S(=O)(=O)NCC(c1ccc(Cl)cc1)N1CCOCC1 (stereo unspecified) | 89.1% | 90.7% | 98.3% | 87.2% | 70.9% | 23.8% | 90.5% | 51.9% | 78.1% | –
CN1CCN(CC(=O)Nc2ccc3ncnc(Nc4ccc(Oc5cccc(C(F)(F)F)c5)c(Cl)c4)c3c2)CC1 | 53.1% | 81.5% | 26.5% | -69.4% (active) | 39.7% | 18% | 10.2% | -75.8% (active) | -39.5% (active) | –
O=C(NNC(=O)c1nc2cc(F)ccc2n2cccc12)c1cnccn1 | 45.7% | 42.4% | 45.2% | 14.7% | 47.7% | 56.1% | 28.5% | 51.9% | 16.5% | –
C=CCN1C(=O)c2cccc3c(N4CCOCC4)ccc(c23)C1=O | 8.01% (active) | -2.43% (active) | -56.6% (active) | 8.52% (active) | 21.1% | -1.11% (active) | – | 26.2% | -21.8% (active) | –
Cc1cccc[n+]1C1c2ccccc2-c2ccccc21 | 103% | 96.1% | 107% | 106% | 68.9% | 57.9% | – | 90.7% | – | –
COc1ccc(/C=C2\CN(C(=O)C(Cl)Cl)C/C(=C\c3ccc(OC)cc3)C2=O)cc1 | -36.9% (active) | 61.3% | 4.8% (active) | -34.5% (active) | -3.88% (active) | 14.9% | 4.79% (active) | -48.4% (active) | – | –
O=C1c2cccc3cccc(c23)C(=O)N1C/C=C/c1ccc2c3c(cccc13)C(=O)N(CCO)C2=O | – | 58.3% | 62.9% | 72.6% | 2.53% (active) | 89.2% | 81.2% | 84.4% | 68.3% | 70.6
CCN(CC)CCCN1C(=O)c2c(c(C)c3c(oc4ccc(OC)cc43)c2C)C1=O | – | 32.4% | 102% | 108% | 86.7% | 93.9% | 101% | 40.2% | 92.2% | 93.9
Cc1ccc(Cl)cc1NC(=O)c1sc2nc3c(cc2c1N)C(=O)CCC3 | – | 88.3% | 95.7% | 28.1% | 56.9% | 22.9% | 53.9% | 89.3% | 39.7% | 60.9
